# Not all results are given here.
# aSyn 5UTR act: Activators via SNCA 5'UTR binding, MLPCN | 300,000 compounds, 7.1% hits | alpha-synuclein 5'UTR reporter, activators screen | activity score, % (tested at 7.5 µM), hits read low | AID 1814, 2009; in the data active = activity score below about -60%
# Active calls of the source: *.
SMILES,aSyn 5UTR act
C/C(=N\NC(=O)c1c(Cl)cnn1C)c1cccc(NC(=O)COc2ccccc2)c1,-88*
Oc1ccc(/C=N/Nc2cccc(Cl)n2)c(O)c1,-244*
COc1ccc(NC(=O)NC(=O)c2ccccc2)cc1,-221*
O=C(CSc1nccc(=O)[nH]1)Nc1ccc2c(c1)OCCO2,-139*
COC(=O)c1c(NC(=O)/C=C/C(=O)O)sc(C)c1-c1ccc(C(C)C)cc1,-68*
O=C(Nc1ccccc1Cl)c1ccc(-c2ccccn2)s1,-120*
O=C(/C=C/c1ccc(Cl)cc1Cl)Nc1ccncc1,-280*
COc1ccc(C(=O)/C=C/c2ccccc2C(F)(F)F)cc1,-68*
CC/C(=N/NC(=O)c1ccccc1)c1ccc(OCCN2CCOCC2)cc1,-103*
Cc1cccc(NS(=O)(=O)c2ccc(NC(=O)CN(c3cc([N+](=O)[O-])ccc3C)S(C)(=O)=O)cc2)c1,101
CCCCCc1nnc(NC(=O)C2CCCO2)s1 (centres undefined),-90*
O=C(N/N=C\c1ccc(Oc2ccccc2)cc1)c1csnn1,-96*
COc1cccc(N2CCN(C(=O)c3ccc4nc(N5CCC(C)CC5)sc4c3)CC2)c1,-157*
O=C(N/N=C/c1cn(Cc2ccccc2)c2ccccc12)c1cc(O)cc(O)c1,62
COc1cc(/C=C/c2noc(-c3ccccc3O)n2)ccc1OC(C)=O,-130*
Cc1ccc(C(=O)C(C(=O)/C=C/c2ccccc2)=C2SCCCS2)cc1,-102*
Cc1cc(C)nc(Nc2ccc(C)c([N+](=O)[O-])c2)n1,-99*
CCCCNC(=O)CCC(=O)Nc1ccc2nc(N3CCC(C)CC3)cc(C)c2c1,-69*
O=C(CSc1nnc(SCc2ccccc2Cl)s1)N/N=C/c1c[nH]c2ccccc12,-94*
Fc1ccc(CSc2ccc(-c3ccco3)nn2)cc1,-153*
Cc1ccc2c(C)nc(Nc3nc(CSc4nc5ccccc5[nH]4)cc(=O)[nH]3)nc2c1,55
COc1ccc(Cn2c(/C=C/c3ccccc3)nc3ccccc32)cc1,-202*
CN(C(=O)COC(=O)c1nc(Cl)c(Cl)c(Cl)c1Cl)C1CCS(=O)(=O)C1 (centres undefined),-210*
Cc1ccc(NC(=O)c2ccc(OC(=O)COc3ccc(Cl)c(C)c3)cc2)cc1,-115*
CC(=O)OCC(=O)N1N=C(c2ccc3ccccc3c2)CC1c1ccccc1 (centres undefined),-106*
SMILES,aSyn 5UTR act
Cc1cccc(NC(=O)c2cc(-c3cc(C)ccc3O)n[nH]2)c1,-227*
O=[N+]([O-])c1ccc(N/N=C/c2c[nH]c3ccccc23)cc1,-139*
CCOC(=O)C1(C)C=C(Nc2cccc(OC)c2)C(=O)N1c1ccccc1 (centres undefined),-79*
Cc1ccc(C)c(NC(=S)NC(NC(=O)Cc2cccc3ccccc23)C(Cl)(Cl)Cl)c1 (centres undefined),112
COc1ccc(-c2oc3ncn(CCN4CCOCC4)c(=N)c3c2-c2ccc(OC)cc2)cc1,74
CCOC(=O)C(C)On1c(-c2cccc(Cl)c2)nc2ccc([N+](=O)[O-])cc21 (centres undefined),-62*
Cc1ccc2c(CC(=O)Nc3nc(C)cs3)coc2c1,-70*
CCc1nnc(NC(=O)c2ccc3c(c2)C(=O)N(CC(C)C)C3=O)s1,-88*
Fc1ccc2c(c1)/C(=N/Nc1ccccn1)CCS2,-72*
O=C(NC(=S)Nc1ccc(N2CCOCC2)cc1)c1ccco1,-108*
Clc1ccc(-c2cc(CN3CCCCC3)no2)cc1Cl,-114*
Nc1c(C(=O)Nc2ccccc2)sc2ncc([N+](=O)[O-])cc12,-63*
COc1cc(-c2noc(C)c2/C=C/c2ccc(N)cc2)cc(OC)c1OC,104
O=C(Nc1ccc2c(c1)OCO2)C1CCN(S(=O)(=O)c2cccs2)CC1,-64*
O=C(Nc1cccc(F)c1)Nc1ccc2c(c1)OCO2,-99*
CCCCNC(=S)Nc1ccc(-c2nc3ccc(C)cc3s2)cc1,-159*
O=C(NC(=S)Nc1ncccn1)c1ccc(F)cc1,-203*
O=C(Nc1nc(-c2cc(Cl)sc2Cl)cs1)c1cccs1,-158*
Cc1ccc2[nH]cc(/C=C/c3cc[n+](C)cc3)c2c1,65
Cc1cccc(NC(=O)COc2ccc(Br)cc2)n1,-71*
Fc1cccc(Cl)c1/C=N/Nc1ccccn1,-235*
COC(=O)c1nn(-c2ccc(-c3ccccc3)cc2)cc1O,67
CC(C)(C)c1ccc(-c2nnc(N)o2)cc1,-154*
CCc1nc(SCc2ccc(OCC(C)C)cc2)n[nH]1,-102*
O=S(=O)(Nc1cccc(-c2ccc(N3CCCCCC3)nn2)c1)c1ccccc1F,-128*
SMILES,aSyn 5UTR act
COc1ccccc1N1CCN(/N=C/c2ccc(C(=O)O)cc2)CC1,-128*
COc1ccc(/C=C2\SC(=O)N(CCCC(=O)Nc3ccc(C(=O)O)cc3)C2=O)cc1OC,73
Cc1cc(C)nc(NC(=O)/C=C/c2ccccc2Cl)c1,-185*
O=C(Nc1ccc2nc3n(c(=O)c2c1)CCCC3)c1cccc(F)c1,-82*
CN(C)CCN(C(=O)c1ccc2c(c1)OCCO2)c1nc2cc3c(cc2s1)OCO3,-77*
Cn1c(=N)n(CC(=O)c2ccc(Cl)c(Cl)c2)c2ccccc21,81
O=C(Cn1nc(-c2ccccc2)c2ccccc2c1=O)Nc1ccccn1,-66*
O=C(Nc1nc(-c2ccncc2)cs1)c1ccco1,-86*
Fc1ccccc1-c1nc(-c2ccc(Cl)cc2)no1,-203*
COc1ccc(Cc2nn3c(-c4ccccc4Br)nnc3s2)cc1,37
O=C(NCCc1ccccc1)C(=O)Nc1nccs1,-84*
CN(C)c1ccc(/C=N/N=C/c2ccccc2O)cc1,-171*
Nc1cccc(-c2nc3ccc(C(=O)c4ccccc4)cc3[nH]2)c1,-276*
CCc1ccc(C(=O)COC(=O)c2cccs2)cc1,-139*
CCOC(=O)Cn1ncc(-c2ccccc2)c1N,-129*
O=C(NC(=S)NCc1nc2ccccc2[nH]1)c1ccccc1F,-143*
COc1cc(/C=N/n2c(C)n[nH]c2=S)ccc1OCc1ccc(F)cc1,-114*
NC1=NC(=O)/C(=C\c2cc([N+](=O)[O-])ccc2Cl)S1,-95*
Fc1ccccc1/C=N/n1cc(-c2ccccc2)[nH]c1=S,-85*
COc1cc(OC)c(OC)cc1CN1CCCC(C(=O)c2ccccc2SC)C1 (centres undefined),50
COc1cccc(/C=N/NC(=O)c2ccc(-c3ccccc3)cc2)c1O,76
O=C(Cc1ccccc1[N+](=O)[O-])NCc1ccccc1Cl,-147*
CCCn1c(=N)c(C(=O)NC2CCCC2)cc2c(=O)n3cccc(C)c3nc21,-67*
COc1cc2c(cc1OC)CN(c1ccc3ccccc3n1)CC2,-189*
Cc1cc(NC(=O)c2ccc(-c3ccccc3F)o2)no1,-125*
SMILES,aSyn 5UTR act
Cc1cc(C(=O)CSc2nc3ccccc3c(=O)[nH]2)c(C)n1C,-130*
COc1ccc(OCc2cc(C(=O)N3CCSCC3)no2)c(Cl)c1,-108*
O=C(COc1ccccc1)Nc1ccc(-c2nnc(-c3ccco3)o2)cc1,-84*
O=C(Nc1nc2cc3c(cc2s1)OCO3)C1CC1,-161*
COc1cccc(OC)c1C(=O)Nc1ccc2c(c1)Cc1ccccc1-2,-105*
CCN(CC)C(=O)Oc1ccc2c(c1)O/C(=C\c1ccco1)C2=O,-116*
Cc1cc2n(n1)C(c1ccc(N(C)C)cc1)Nc1ccccc1-2 (centres undefined),-156*
O=C1OC(c2ccc3c(c2)OCO3)N(C(=O)c2ccc(Cl)c(Cl)c2)c2ccccc21 (centres undefined),-91*

# Compound activity as filed in PubChem BioAssay.
